Laboratory results: PubChem BioAssay AID1159580 (chemical genetic matrix, 2015)
Hit rate of the full screen: of about 5,500 compounds, about 2,000 (36%) were called active. Another 18% or so got no clear call; they are omitted. Cut-off read from the data, not from the text of the source: active = normalized growth mostly below about 0.91 (no sharp cut-off); inconclusive = no clear call, values can overlap the other calls; inactive = mostly above about 0.92. This is one part of the list.

Assay: chemical genetic growth profiling, strain panel (AID 1159580);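 note: tested at 20 µM; growth read once vehicle control cultures reached saturation at 30 °C; 1 = growth at the plate median or of vehicle wells; lower values mean less growth of the strain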
Details: S. cerevisiae deletion strains, growth OD

Measured: normalized growth

Cc1cccc(C(=O)O)c1O
inactive: locus YAL013W, strain DEP1, stronger effect = lower value 1.01 | locus YBR021W, strain FUR4, stronger effect = lower value 0.997 | locus YBR229C, strain ROT2, stronger effect = lower value 1.02 | locus YCL029C, strain bik1, stronger effect = lower value 1.02 | locus YDL035C, strain GPR1, stronger effect = lower value 0.999 | locus YDL074C, strain BRE1, stronger effect = lower value 1.02 | locus YDL101C, strain DUN1, stronger effect = lower value 1.02 | locus YDL134C, strain PPH21, stronger effect = lower value 1.01 | locus YDL185W, strain tfp1, stronger effect = lower value 1.02 | locus YDL192W, strain arf1, stronger effect = lower value 1.01 | locus YDR101C, strain arx1, stronger effect = lower value 1.01 | locus YDR162C, strain NBP2, stronger effect = lower value 1.02 | locus YDR318W, strain mcm21, stronger effect = lower value 1.02 | locus YDR388W, stronger effect = lower value 1.02 | locus YDR502C, strain sam2, stronger effect = lower value 1.01 | locus YEL061C, strain CIN8, stronger effect = lower value 1.01 | locus YER110C, stronger effect = lower value 1.01 | locus YER155C, strain BEM2, stronger effect = lower value 1 | locus YER167W, strain BCK2, stronger effect = lower value 1.01 | locus YGL078C, strain dbp3, stronger effect = lower value 1 | locus YGL086W, strain mad1, stronger effect = lower value 1.01 | locus YGL248W, strain PDE1, stronger effect = lower value 1.02 | locus YGR078C, strain PAC10, stronger effect = lower value 1.01 | locus YGR135W, strain pre9, stronger effect = lower value 1.02 | locus YGR252W, strain gcn5, stronger effect = lower value 1 | locus YHR030C, strain SLT2, stronger effect = lower value 1.02 | locus YHR079C, strain IRE1 (second series), stronger effect = lower value 1.01 | locus YHR094C, strain hxt1, stronger effect = lower value 1.01 | locus YHR129C, strain ARP1, stronger effect = lower value 1.01 | locus YHR200W, strain rpn10, stronger effect = lower value 1.02 | locus YIL066C, strain RNR3, stronger effect = lower value 1.02 | locus YIL073C, strain SPO22, stronger effect = lower value 1.02 | locus YIL125W, strain kgd1, stronger effect = lower value 1.01 | locus YIR030C, strain dcg1, stronger effect = lower value 1.02 | locus YJL095W, strain BCK1, stronger effect = lower value 1.02 | locus YJL134W, strain LCB3, stronger effect = lower value 1.01 | locus YJL168C, strain set2, stronger effect = lower value 1 | locus YJL187C, strain SWE1 (second series), stronger effect = lower value 1.02 | locus YJR043C, strain POL32, stronger effect = lower value 1.01 | locus YKL009W, strain mrt4, stronger effect = lower value 0.968 | locus YKL068W, stronger effect = lower value 1 | locus YKL085W, strain MDH1 (second series), stronger effect = lower value 1 | locus YKL085W, strain MDH1, stronger effect = lower value 1 | locus YKR001C, strain vps1, stronger effect = lower value 1.02 | locus YLR039C, strain RIC1, stronger effect = lower value 0.993 | locus YLR058C, strain SHM2, stronger effect = lower value 1.02 | locus YLR102C, strain apc9, stronger effect = lower value 1.01 | locus YLR262C, strain YPT6, stronger effect = lower value 1.04 | locus YLR268W, strain sec22, stronger effect = lower value 1.03 | locus YLR330W, strain CHS5, stronger effect = lower value 1.01 | locus YLR342W, strain FKS1 (second series), stronger effect = lower value 0.995 | locus YLR371W, strain rom2, stronger effect = lower value 1.02 | locus YLR418C, strain cdc73, stronger effect = lower value 1.05 | locus YML016C, strain PPZ1, stronger effect = lower value 1.01 | locus YML032C, strain rad52, stronger effect = lower value 1.02 | locus YML124C, strain tub3, stronger effect = lower value 1.02 | locus YMR078C, strain ctf18, stronger effect = lower value 1.02 | locus YMR223W, strain ubp8, stronger effect = lower value 1.02 | locus YMR307W, strain GAS1, stronger effect = lower value 0.975 | locus YNL067W, strain RPL9B, stronger effect = lower value 1.02 | locus YNL153C, strain GIM3, stronger effect = lower value 1.01 | locus YNL233W, strain BNI4, stronger effect = lower value 1.02 | locus YNL250W, strain rad50, stronger effect = lower value 1.02 | locus YNL271C, strain bni1, stronger effect = lower value 1 | locus YNL298W, strain CLA4, stronger effect = lower value 0.996 | locus YNL307C, strain MCK1, stronger effect = lower value 1.02 | locus YNL322C, strain KRE1, stronger effect = lower value 1.01 | locus YNR052C, strain pop2, stronger effect = lower value 1.03 | locus YOL012C, strain htz1 0.786 | locus YOL147C, strain pex11, stronger effect = lower value 1.01 | locus YOR061W, strain CKA2, stronger effect = lower value 1.01 | locus YOR069W, strain VPS5, stronger effect = lower value 1.02 | locus YOR136W, strain idh2, stronger effect = lower value 1.01 | locus YOR144C, strain elg1, stronger effect = lower value 1.01 | locus YOR184W, strain ser1, stronger effect = lower value 1.02 | locus YOR316C, strain cot1, stronger effect = lower value 1.02 | locus YPL055C, strain LGE1, stronger effect = lower value 1.01 | locus YPL241C, strain CIN2, stronger effect = lower value 1.01 | locus YPR119W, strain clb2, stronger effect = lower value 1.01 | locus YPR141C, strain kar3, stronger effect = lower value 1.01 | locus YPR163C, strain tif3, stronger effect = lower value 1.02 | locus YPR167C, strain met16, stronger effect = lower value 1.01 | strain wtn01, stronger effect = lower value 1
